# This is a sample that favours compounds with a hit; in the whole collection about 1.3% have one here.
# USP1 inh: inhibitors of human USP1/UAF1 deubiquitinase; 390,000 compounds, 0.23% hits; O94782; Potency, µM (doses to about 57.1 µM), hits mostly inhibitors; recombinant USP1/UAF1, Ub-Rhodamine cleavage fluorescence; AID 743255; also: nearly all actives have a fitted effect of over 60% in size
# Target sequence (O94782 whole entry, looked up): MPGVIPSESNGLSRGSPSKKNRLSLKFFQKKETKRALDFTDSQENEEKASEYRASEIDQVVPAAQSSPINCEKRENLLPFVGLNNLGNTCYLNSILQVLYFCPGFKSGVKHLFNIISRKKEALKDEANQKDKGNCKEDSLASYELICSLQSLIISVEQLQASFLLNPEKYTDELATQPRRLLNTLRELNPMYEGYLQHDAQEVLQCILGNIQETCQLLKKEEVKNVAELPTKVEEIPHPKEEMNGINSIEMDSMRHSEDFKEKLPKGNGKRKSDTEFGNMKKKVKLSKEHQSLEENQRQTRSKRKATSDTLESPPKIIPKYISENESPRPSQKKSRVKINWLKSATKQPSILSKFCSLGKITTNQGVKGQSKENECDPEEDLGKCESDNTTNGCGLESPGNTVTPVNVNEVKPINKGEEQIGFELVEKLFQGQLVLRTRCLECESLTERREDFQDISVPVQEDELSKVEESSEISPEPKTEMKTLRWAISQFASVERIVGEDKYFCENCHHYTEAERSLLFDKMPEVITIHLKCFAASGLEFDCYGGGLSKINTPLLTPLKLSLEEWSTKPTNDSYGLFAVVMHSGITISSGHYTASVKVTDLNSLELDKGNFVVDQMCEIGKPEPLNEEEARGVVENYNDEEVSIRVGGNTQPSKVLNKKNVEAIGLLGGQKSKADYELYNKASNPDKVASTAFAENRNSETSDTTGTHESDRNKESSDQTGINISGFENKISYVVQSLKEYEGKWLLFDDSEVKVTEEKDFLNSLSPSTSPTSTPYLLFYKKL
#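 USP1/UAF1 complex (1 nM) preincubated 15 min at room temperature with compound, then Ub-Rho substrate (150 nM final) added. Kinetic fluorescence at 480/540 nm over 6 reads at 60 s intervals; 50 mM HEPES pH 7.8, 0.5 mM EDTA, 0.1 mg/ml BSA, 1 mM TCEP, 0.01% Tween-20.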
# EPAC2 ag: activates human EPAC2 exchange factor; Potency, µM (highest dose often 154 µM), most hits filed as activators; AID 720711; 360,000 compounds, 0.079% hits; Q8WZA2; EPAC2 activation, biochemical qHTS; response scale: 100% = 6.5 mM cAMP response; also: nearly all actives have a fitted effect of over 50% in size
#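 Compounds were added across a concentration range to EPAC2 (100 nM), RAP1B-BODIPY-GDP (250 nM) and GDP (50 uM). After 5 min at room temperature, fluorescence was recorded at 5-min intervals for 30 min.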
# EPAC1 agonist: activates human EPAC1 exchange factor | O95398 | EPAC1 agonist qHTS, biochemical assay; response scale: 100% = response to 6.5 mM cAMP | Potency, µM (titrated, usually from 154 µM), hits mostly activators | 360,000 compounds, 0.073% hits; also: nearly all actives have a fitted effect of over 60% in size
#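 EPAC1 100 nM, Rap1B–BODIPY-GDP 250 nM, unlabeled GDP 50 uM; compound titration; 5 min RT; kinetic read ex480/em540 at 5-min intervals ×30 min; data normalized to 6.5 mM cAMP agonist control.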
# ALOX12 inh: inhibitors of human 12S-lipoxygenase ALOX12; P18054; purified 12hLO, xylenol orange hydroperoxide absorbance; Potency, µM (series often up to 108 µM), usual class: inhibitors; 580,000 compounds, 1.1% hits; AID 1671190
#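 Hydroperoxide product was detected by ferrous iron/xylenol orange as the 573 to 405 nm absorbance ratio. Arachidonic acid at 40 uM (final) was turned over for 30 min at room temperature by 150 nM human 12hLO, pH 7.0 Hepes buffer, after 15 min compound preincubation.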
# EPAC2 antagonist: antagonists of human EPAC2. EPAC2 GEF exchange of Rap1B-BODIPY-GDP, fluorescence. AID 720708. 360,000 compounds, 0.18% hits. Q8WZA2. Potency, µM (series often up to 114 µM), hits mostly inhibitors; also: nearly all actives have a fitted effect of over 45% in size
# EPAC1 antagonist: antagonists of human EPAC1; Potency, µM (doses to about 115 µM), most hits filed as inhibitors; 360,000 compounds, 0.14% hits; EPAC1 GEF assay, Rap1b-BODIPY-GDP exchange fluorescence; AID 720709; also: nearly all actives have a fitted effect of over 50% in size
# Hits are given with their value; n = inactive; u = inconclusive; x = not tested or not shown; ! = a repeat was not active; [ ] = another dose, or the depositor's remark. Calls follow the shape of the dose curve; as a rule, active = well fitted curve in the direction sought with a large enough effect; inconclusive = small, poorly fitted or top-dose-only effect, or another doubt; inactive = no such curve, though single readings can be large; an effect the other way counts as inactive or inconclusive.
SMILES,USP1 inh,EPAC2 ag,EPAC1 agonist,ALOX12 inh,EPAC2 antagonist,EPAC1 antagonist
CC(C)CC(=O)NC1(C(F)(F)F)C(=O)Nc2c1c(=O)[nH]c(=O)n2-c1ccccc1 (centres undefined),n,x,x,32µM,x,x
COc1cccc(C(=O)OCc2cc3ccccc3[nH]c2=O)c1,x,x,x,n,x,x
CCNC(=O)C1CCCN(C(=O)Cc2cccs2)CC1 (centres undefined),x,n,n,50µM,n,n
Cc1ccc(S(=O)(=O)/C=C\C#N)cc1,x,x,x,n,x,x
Cc1ccc(N/N=C/c2ccc(F)cc2F)cc1Cl,x,x,x,n,x,x
CCOC(=O)C1=C(C)NC(=O)CC1C(=O)Nc1cc(Cl)cc(Cl)c1 (centres undefined),x,x,x,15.8µM,x,x
CC(C)c1ccc(Cn2ccc3c4c(N)nc(NC5CC5)nc4ccc32)cc1,x,x,x,21.7µM!,x,x
Clc1cccc(-c2nnc3sc(Cn4cccn4)nn23)c1Cl,x,x,x,n,x,x
O=C(N/N=C/c1c(O)n(-c2ccccc2Cl)c(=O)c2ccccc12)c1cccnc1,u,n,n,n,n,u
COC(=O)c1cccc(NC(=S)N[C@@H]2C=C[C@@H](c3c(C)nn(-c4ccc(C(C)C)cc4)c3C)C2)c1,x,x,x,45µM,x,x
O=[N+]([O-])c1ccccc1S(=O)(=O)c1ccccc1,n,n,n,n,n,n
COc1ccccc1/C=C/C=C1\Oc2c(ccc(O)c2CN2CCN(CCO)CC2)C1=O,32µM,u,100µM,n,n,n
Cc1ccc(C(=O)NC2(O)C(=O)c3ccccc3C2=O)cc1C,u,n,n,20µM,n,u
O=C1C=C(Nc2cccnc2)c2ccccc2C1=O,14.1µM,n,n,u,u,u
O=C(OCC1C(COC(=O)c2ccncc2)C1(Cl)Cl)c1ccncc1 (centres undefined),x,x,x,n,x,x
N#CC1=C(N)OC2=C(C(=O)CC(c3ccccc3)C2)C1c1ccc2c(c1)OCO2 (centres undefined),n,n,n,n,n,n
Cc1ccc(-c2cc3c(=O)n(CCNC(=O)C4CCCCC4)ccn3n2)c(C)c1,x,x,x,n,x,x
Oc1ccc(N=Cc2ccc(-c3cccs3)s2)cc1,12.6µM,n,n,u,u,31.6µM
Cc1ccc(C(=O)C(Sc2ccc3c(c2)OCCO3)c2ccc(C)cc2)cc1 (centres undefined),x,x,x,n,x,x
O=C(NCCc1ccc(F)cc1)c1ccc(=O)[nH]c1,x,x,x,n,x,x
N#C/C(=C\c1cc(Br)c(Br)o1)c1nc2ccccc2[nH]1,x,x,x,11µM,x,x
Cn1c(-c2cccc(Br)c2)cnc1NCc1ccccc1O,n,n,n,14µM,n,n
CC(C)c1cc(-c2nc(-c3ccc4c(c3)OCO4)no2)n[nH]1,x,x,x,n,x,x
Cc1noc(C)c1Cc1ccc(C(=O)N2CCC(C)(c3noc(-c4cccnc4)n3)CC2)o1,x,x,x,n,x,x
O=C(OCCN1C(=O)c2cccc3c(N4CCOCC4)ccc(c23)C1=O)c1cccc(Cl)c1,u,n,25µM,x,n,n
SMILES,USP1 inh,EPAC2 ag,EPAC1 agonist,ALOX12 inh,EPAC2 antagonist,EPAC1 antagonist
CCCCC1CCC(C(=O)OC(C)C(=O)Nc2ccc(NC(C)=O)cc2)CC1 (centres undefined),n,n,n,40µM,n,n
O=c1cc(CN2CCCCC2c2ccccn2)[nH]c2ccc(F)cc12 (centres undefined),x,x,x,7.9µM,x,x
CC1CCN(C(=O)c2cc3c(ccc4ccccc43)o2)CC1,u,n,n,45µM,n,n
O=C1CCSc2ccc(C(=O)NNC(=O)c3ccccn3)cc2N1,x,x,x,n,x,x
Cc1ccc(NC(=O)c2cc(-c3ccc[nH]3)n[nH]2)cc1F,x,x,x,10µM,x,x
Cc1cc(SCc2c(F)c(F)c(F)c(F)c2F)nc2ccccc12,x,x,x,n,x,x
COc1ccc(C(=O)NC(=S)Nc2ccc(CN3CCOCC3)cc2)cc1OC,n,n,n,n,n,n
CC1CCc2c(sc(NC(=O)CSc3ncnc4ccccc34)c2C#N)C1 (centres undefined),x,x,x,n,x,x
CN(CC(=O)NC(C1CC1)C1CC1)c1ccccc1,x,x,x,n,x,x
COc1ccccc1NC1=C(N2CCCCC2)C(=O)c2ccccc2C1=O,17.8µM,n,n,x,n,n
C[C@@H]1CN([C@@H](C)CO)S(=O)(=O)c2ccc(C#CC3CCCCC3)cc2O[C@@H]1CN(C)Cc1cccnc1,n,n,n,14.1µM,n,n
COCc1cc(C)nc(OCC(=O)N/N=C/c2ccco2)c1C#N,n,n,n,n,n,n
CN(C)C(=O)N1C2CCC1CN(c1ccc(C(F)(F)F)cc1)C2,x,x,x,n[6.33 µM],x,x
CCCOc1nc2ccccc2nc1N1CCC(C(=O)NCc2ccccc2Cl)CC1,x,x,x,n,x,x
COc1ccccc1-n1cc(-c2ccccc2)c2c(=S)nc[nH]c21,n,n,n,45µM,n,n

# Screens deposited in PubChem BioAssay by National Center for Advancing Translational Sciences (NCATS).
